Rows were chosen to be rich in hits. Some 8.1% of all compounds tested hit in one or more screens of this group.
ClpP mod: qHTS Assay for Activators of ClpP. Potency, µM (series often up to 57.5 µM). ATP-dependent Clp protease proteolytic subunit (Bacillus subtilis (strain 168)), P80244. purified B. subtilis ClpP, FRET peptide cleavage, 20 min. hit rate 1.9% among 340,000; active = well fitted falling curve with a large enough effect; inconclusive = small, poorly fitted or top-dose-only effect; inactive = no such curve, though single readings can be large or run the other way; also: the source files actives as falling curves though it sought activators and does not explain the sign; nearly all actives have a fitted effect of over 65% in size
Target sequence (P80244 whole entry, looked up): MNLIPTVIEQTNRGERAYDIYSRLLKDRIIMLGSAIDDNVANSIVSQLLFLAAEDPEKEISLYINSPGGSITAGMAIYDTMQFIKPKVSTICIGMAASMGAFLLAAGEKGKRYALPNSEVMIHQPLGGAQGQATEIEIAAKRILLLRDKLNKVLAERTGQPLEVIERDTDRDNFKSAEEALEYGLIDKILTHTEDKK
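ClpP 10 microg/mL final, pH 8 Tris/KCl buffer with BSA, glycerol, Tween-20; compound pinned in; FRET-FV substrate; RT 20 min; Ex320/Em430; ΔFRET vs ADEP 5.8 microM, DMSO, no enzyme.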
VP16 counter: Gal4-VP16 reporter inhibition counter-screen. Drosophila S2 Gal4-VP16 UAS-luciferase, luminescence, 20 h. Potency, µM (series often up to 53.6 µM), actives largely listed as inhibitors. hit rate 3.5% among 310,000. AID 2546;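 also: Gal4-VP16 expression switched on by copper sulfate through the metallothionein promoter; nearly all actives have a fitted effect of over 50% in size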
Sfp inh: blocks B. subtilis Sfp PPTase activity; AID 1490; Q9F4F7; hit rate 3.5% among 310,000; Biochemical Sfp PPTase activity, qHTS; Potency, µM, usual class: inhibitors;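 also: the enzyme is Sfp with the accession as filed and its product quenches rhodamine fluorescence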
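Fluorescence-quenching assay with 15 nM Sfp, 5 uM rhodamine-CoA and 12.5 uM BHQ-2-labelled ybbR peptide in pH 7.6 Hepes/MgCl2 buffer. Enzyme was pre-incubated with compound for 15 min at room temperature. Rate was taken from the 30-min fluorescence change (525/598 nm).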
PINK1 modulator: PINK1 expression modulation; hit rate 0.2% among 410,000; Potency, µM (highest dose often 76.6 µM), hits mostly activators; PINK1 immunofluorescence, high-content cytometry, 24 h; active = well fitted activation curve with a large enough effect; inconclusive = small, poorly fitted or top-dose-only effect; cell line not stated here; also: nearly all actives have a fitted effect of over 65% in size
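PINK1 protein level read as immunofluorescence by microplate cytometer in a fixed, stained stable cell line after 24 h exposure to five compound concentrations, with CCCP as control.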
RORgamma inh: inhibitors of mouse ROR gamma transcriptional activity. Potency, µM (doses to about 53.6 µM), usual class: inhibitors. Drosophila S2 Gal4-RORgamma UAS-luciferase reporter, 20 h. hit rate 5.4% among 310,000. P51450; also: nearly all actives have a fitted effect of over 60% in size
Target sequence (P51450 whole entry, looked up, the tested form may be a part): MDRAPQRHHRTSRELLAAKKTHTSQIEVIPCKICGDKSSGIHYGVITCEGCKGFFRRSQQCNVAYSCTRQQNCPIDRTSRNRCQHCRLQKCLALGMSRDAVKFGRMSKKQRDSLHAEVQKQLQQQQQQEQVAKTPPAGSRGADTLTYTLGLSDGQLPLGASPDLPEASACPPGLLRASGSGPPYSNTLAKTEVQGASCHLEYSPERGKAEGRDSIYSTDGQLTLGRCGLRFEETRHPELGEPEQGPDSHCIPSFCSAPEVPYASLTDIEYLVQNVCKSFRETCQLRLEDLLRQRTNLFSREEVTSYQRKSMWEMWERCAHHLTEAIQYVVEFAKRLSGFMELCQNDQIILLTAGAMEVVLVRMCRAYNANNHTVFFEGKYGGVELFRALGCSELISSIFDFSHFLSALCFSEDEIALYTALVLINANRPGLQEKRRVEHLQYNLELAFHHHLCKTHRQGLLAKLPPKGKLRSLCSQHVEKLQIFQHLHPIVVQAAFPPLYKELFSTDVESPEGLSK
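Read-out: Photinus luciferase luminescence; inhibitors lower reporter signal. Insect Schneider cells with Gal4-ROR gamma fusion under metallothionein promoter, UAS reporter; 700 uM final copper sulfate induction, 20 hr, ambient temperature.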
Epigenetic derep: derepresses silenced GFP reporter in murine cells; Potency, µM (doses to about 53.9 µM), hits mostly activators; hit rate 0.2% among 280,000; murine LDR cells, GFP reporter derepression, 30 h; also: nearly all actives have a fitted effect of over 60% in size
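Reporter derepression read as number of fluorescent GFP-positive objects, 20-120 um in size, counted by laser-scanning cytometer. Mouse LDR line with an epigenetically silenced CMV-GFP locus; compound incubation 30 h, 37 C.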
Hits are given with their value; i = inactive; ? = inconclusive; nt = no result shown; ! = not confirmed by another sample; [ ] = dose if it differs, or a comment. Unless noted, calls follow the shape of the dose curve; as a rule, active = well fitted curve in the direction sought with a large enough effect; inconclusive = small, poorly fitted or top-dose-only effect, or another doubt; inactive = no such curve, though single readings can be large; an effect the other way counts as inactive or inconclusive.

SMILES	ClpP mod	VP16 counter	Sfp inh	PINK1 modulator	RORgamma inh	Epigenetic derep
O=S(=O)(c1ccccc1)N1CCN(C(=S)Nc2ccc(Br)cc2)CC1	i	i	i	i	i	nt
COCCCn1c(=NC(=O)c2ccncc2)c(C#N)cc2c(=O)n3cccc(C)c3nc21	0.708µM	i	i	i	?	i
COc1ccc(C(CC(=O)Nc2cc(Cl)c(OC)cc2OC)N2Cc3ccccc3C2=O)cc1 (centres undefined)	i	nt	nt	i	nt	i
Cc1cccc(N2CCN(c3ncnc4c3nc3n4CCCCC3)CC2)c1C	i	nt	nt	i	nt	i
O=CN1CCc2scc[n+]2-c2ccccc21	i	i	31.6µM	i	i	i
CCN(CC)c1nn2c(=O)c(C(=O)NCCc3cccc(C)c3)cnc2s1	11µM	nt	nt	i	nt	i
CCOc1ccccc1NC(=S)N1CCN(c2nc(-c3ccc(F)cc3)cs2)CC1	i	?	i	i	11µM	i
CNc1ncnc2sc(-c3ccccc3)cc12	14.1µM	i	i	i	i	i
COc1ccc(/C=N/NC(=S)SC)cc1OC	i	3.2µM	i	i	1.6µM	i
COc1ccc(NC(=O)CC2C(=O)N(c3cccc(C)c3)C(=O)N2Cc2cccnc2)cc1 (centres undefined)	i	nt	nt	i	nt	i
Cc1sc2nc(CN3CCN(c4ccc(O)cc4)CC3)[nH]c(=O)c2c1C	i	i	35µM	i	i	i
CC(OC(=O)c1cccs1)C(=O)NCCc1ccccc1 (centres undefined)	nt	i	i	i	i	nt
CCOC(=O)N1CCN(S(=O)(=O)c2ccc(C(=O)Nc3nc4ccc(F)cc4s3)cc2)CC1	i	i	i	i	i	i
O=C1C(=O)N(CCN2CCOCC2)C(c2ccncc2)/C1=C(/O)c1ccc2c(c1)OCO2 (centres undefined)	i	i	i	i	i	i
C/C(=N/Nc1nc(C)c(C)s1)c1cccc([N+](=O)[O-])c1	i	?	i	i	11µM	nt
CCOc1cc(CNc2ccc(N3CCCC3)cc2)cc(Cl)c1OC	i	i	?	?	i	i
O=C(Nc1cccc(C(F)(F)F)c1)Oc1ccc(Cl)c2cccnc12	nt	1µM	i	?	0.5µM	?
CN1CCN(CCCNC(=O)Cn2c(-c3cccs3)cc3ccccc32)CC1	11µM	nt	nt	i	nt	i
COc1cc(NC(=O)NCCn2nnc3cc(S(=O)(=O)N(C)C)ccc32)cc(OC)c1	i	nt	nt	i	nt	i
Cc1ccc(/C=N/NC(=O)c2ccc3ccccc3c2)s1	i	5µM	i	i	3.5µM	nt
COc1ccc(NC(=O)C2CCN(C3=NS(=O)(=O)C(c4ccc(C)c(C)c4)=C3C)CC2)cc1OC	i	nt	nt	i	nt	i
O=C(Nc1cccs1)Nc1ccccc1Cl	i	i	45µM	i	i	i
CN(C)S(=O)(=O)c1cc(NC(=O)c2cc(=O)c3ccccc3o2)ccc1Cl	nt	i	32µM	i	i	nt
COc1ccc(C(=O)NC(=S)NNC(=O)c2c(-c3ccccc3)noc2C)cc1OC	nt	14µM	i	i	4µM	i
Cc1ccc(S(=O)(=O)Nc2nc(C)c(NC(=O)Nc3ccc(Cl)cc3Cl)s2)cc1	i	i	35µM	i	i	i
SMILES	ClpP mod	VP16 counter	Sfp inh	PINK1 modulator	RORgamma inh	Epigenetic derep
CN(C)CCCNc1cc(C(C)(C)C)nc2c(-c3ccccc3)cnn12	nt	2.5µM	50µM	i	1.4µM	i
O=C(NC12CC3CC(CC(C3)C1)C2)c1ccc(-c2ccc(Cl)cc2)o1	32µM	i	i	?	i	i
CC(C)(C)n1nnnc1C(c1cc2cc3c(cc2[nH]c1=O)OCO3)N1CCN(c2ccccc2)CC1 (centres undefined)	22µM	i	i	i	i	i
COC(=O)CC1C(=O)NCCN1C(=S)NC(=O)CCc1ccccc1 (centres undefined)	i	i	i	i	i	i
Cc1ccc(CC(=O)NCc2nc(-c3cccc(C)c3)no2)cc1	i	nt	nt	i	nt	i
Cc1cccc2c1NC(=O)/C2=C\C(=O)c1cccs1	i	?	i	i	7.1µM	i
CNC(=O)c1cnc2sc(N3CCC(C)CC3)nn2c1=O	i	nt	nt	i	nt	i
NC(=O)c1ccccc1N/C=C1\CCCCC1=O	i	i	i	i	i	i
COCc1c(C(=O)N2CCN(C3CCCCC3)CC2)cnn1-c1ncc(C)c(-c2cccs2)n1	nt	nt	nt	i	nt	nt
CC12CC(c3ccccc3O1)N(C(=O)c1ccco1)C(=S)N2c1ccc(F)cc1 (centres undefined)	i	?	i	i	10µM	i
Cc1ccc2oc(C(=O)Nc3c(C(=O)Nc4cccc(Cl)c4)oc4ccccc34)cc(=O)c2c1	i	nt	nt	i	nt	i
COc1ccc(/C=C2\SC(N)=NC2=O)cc1Br	i	i	i	i	i[1.91 µM]	nt
COc1cc(C=O)ccc1OCCCOc1ccccc1C(=O)O	i	6.3µM	i	i	1.4µM	i
O=C(N/N=C/c1ccccc1O)c1cc(=O)[nH]c2ccccc12	nt	?	i	nt	7.94µM	i
Cc1cc(C)cc(-n2nnn(C3C/C(=N/NC(N)=S)C4OCC3O4)c2=S)c1 (centres undefined)	nt	i	56µM	i	?	i
CCc1ccc(Sc2cc(C(=O)NCCCN3CCC(C)CC3)c3ccccc3n2)cc1	i	nt	nt	i	nt	i
CCOc1ccc2nc(N=NC3=C(O)CC(C)(C)CC3=O)sc2c1	i	i	i	i	2.2µM	?
Cc1ccc(C)c(N2CCN(C(=O)CCS(=O)(=O)c3cc4c(cc3Cl)NC(=O)CO4)CC2)c1	i	nt	nt	i	nt	i
O=C(/C=C/c1ccco1)Nc1ccc(F)cc1	i	nt	nt	i	nt	i
COc1ccc(N2C(=O)[C@H]3CCC=C[C@H]3[C@@H]2c2ccccc2Br)cc1	i	31.6µM	i	i	17.8µM	i
Cc1ccc(-c2csc3nc(C)n(N)c(=O)c23)cc1	i	i	i	i	i	i
COc1ccc(-n2nc3ccc(NC(=O)c4cc5ccccc5o4)cc3n2)cc1Cl	i	nt	nt	i	nt	i
Cc1csc(NC(=O)COCC(=O)O)c1-c1nc2ccccc2s1	nt	i	i	i	i	i
Cn1c(Oc2ccc(F)cc2)nc2c1c(=O)n(Cc1ccccc1Cl)c(=O)n2C	i	nt	nt	i	nt	i
CNC(=S)N/N=C/c1c(C)nn(-c2ccccc2)c1Cl	i	0.89µM	i	i	?	i
CCCC(=O)Nc1ccc2oc(-c3cccnc3)nc2c1	15.8µM	?	i	i	i	i
O=C(Oc1ccc(/C=N/Nc2ccccc2)cc1)c1ccccc1	i	i	i	i	i	i
